Measured values as given in PubChem BioAssay (NCI).
This is part of a sample that, as a whole, favours compounds with a hit. Of some 79,000 tested, about 15% had one in any assay. No stated cut-off is given here; in the data, active means growth inhibition above about 70%; inactive means the rest.

Assays:
[1] = NCI Yeast Anticancer Drug Screen. Data for the rad50 strain (AID 155);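 further: 0% = growth of vehicle-only cultures of the same strain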; details: S. cerevisiae rad50 strain growth inhibition; at 50.0 µM; stronger effect = higher value
Summary of the method: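 Compounds were tested on a yeast strain with an engineered DNA damage repair alteration; the reported value is growth inhibition normalised to vehicle treatment.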

[2] = NCI Yeast Anticancer Drug Screen. Data for the mec2-1 strain (AID 157); details: S. cerevisiae mec2-1 strain, at 50.0 µM, stronger effect = higher value
Summary of the method: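 Strain: mec2-1 (DNA repair/cell cycle alteration). Compound exposure, then growth measured; inhibition expressed relative to vehicle.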

[3] = NCI Yeast Anticancer Drug Screen. Data for the sgs1 mgt1 strain (AID 161);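 further: 0% = growth of cultures given vehicle only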; details: S. cerevisiae sgs1 mgt1 strain, at 50.0 µM, stronger effect = higher value
Summary of the method: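 Read-out: growth inhibition vs vehicle controls. Cells: mutant yeast strain deficient in DNA damage repair.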

[4] = NCI Yeast Anticancer Drug Screen. Data for the cln2 rad14 strain (AID 165);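 further: 0% = growth equal to vehicle treated cultures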; details: S. cerevisiae cln2 rad14 strain, at 50.0 µM, stronger effect = higher value
Summary of the method: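 Compounds are applied to the cln2 rad14 yeast strain, and growth is then compared with that of vehicle-treated cultures to give inhibition.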

[5] = NCI Yeast Anticancer Drug Screen. Data for the bub3 strain (AID 167); details: S. cerevisiae bub3 mutant strain, at 50.0 µM, stronger effect = higher value
Summary of the method: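 Growth of a checkpoint-deficient yeast mutant is measured after compound exposure. Values represent inhibition relative to vehicle.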

[6] = NCI Yeast Anticancer Drug Screen. Data for the mlh1 rad18 strain (AID 175); details: S. cerevisiae mlh1 rad18 strain growth inhibition; at 50.0 µM; stronger effect = higher value
Summary of the method: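 Read-out is yeast growth inhibition, calculated against vehicle-only controls. The compound was applied to a strain engineered with DNA damage repair alterations.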

Measured: growth inhibition

O=C(NCCN1CCCCC1)c1cccc(I)c1
inactive: [1] 2.45% | [2] -4.85% | [3] 15.5% | [4] 28.3% | [5] 8.15% | [6] 16%

O=CC1N=C(Cc2ccccc2)OC1=O (stereo not given)
inactive: [1] 25.6% | [2] 10% | [3] -6.2% | [4] -4.55% | [5] -7.35% | [6] 8.2%

COc1cccc(-n2cnc3c(SC)ncnc32)c1
inactive: [1] 8.8% | [2] 3.9% | [3] 4.75% | [4] -27.9% | [5] 19.1% | [6] 1.6%

Clc1ccc(-c2cc(-c3cc(-c4ccc(Cl)cc4Cl)n[nH]3)[nH]n2)c(Cl)c1
inactive: [1] 14.2% | [2] 1.75% | [3] -5.3% | [4] 20.6% | [5] 9.9% | [6] 8.55%

NS(=O)(=O)c1ccc(NCc2cnc3ccccc3c2)cc1
inactive: [1] -4.65% | [2] -22.3% | [3] 12% | [4] -5.25% | [5] 4.1% | [6] 27.4%

CCCCC/C(C)=C\CBr
inactive: [1] -7.65% | [2] -2.65% | [3] -7.1% | [4] -22.9% | [5] -10.6% | [6] -3%

COc1cc(C(=O)Nc2ccc(N3CCCCC3)cc2)cc(OC)c1OC
inactive: [1] 25.1% | [2] 9.2% | [3] 38.4% | [4] -16.2% | [5] 14.6% | [6] 36.3%

Cc1ccc(S(=O)(=O)N/N=C(\c2nc3ccc([N+](=O)[O-])cc3[nH]c2=O)C(O)c2ccccc2Cl)cc1 (stereo not given)
inactive: [1] -1.2% | [2] -9.35% | [3] 11.6% | [4] 5.85% | [5] 10.3% | [6] 23.8%

COC(c1ccccc1)c1ccccc1
inactive: [1] -21.1% | [2] 4.9% | [3] 29.5% | [4] -16.4% | [5] 1.75% | [6] -8%

COc1ccccc1NC(=O)C(Cc1ccccc1)NC(C)=O (stereo not given)
inactive: [1] 25.2% | [2] 3.7% | [3] -1.85% | [4] -51.5% | [5] 8.2% | [6] 2.65%

O=C(OCc1ccc(Cl)cc1Cl)OCc1ccc(Cl)cc1Cl
inactive: [1] 7.55% | [2] -0.9% | [3] -3.7% | [4] -31.7% | [5] 19.2% | [6] 37.4%

C/C(=C/C(=O)O)c1ccccc1
inactive: [1] 10.7% | [2] -14.4% | [3] 2.2% | [4] -19.6% | [5] -15.3% | [6] -1.95%

CCOC(=O)/C(C#N)=C/c1ccccc1OC
inactive: [1] 35.6% | [2] 38.9% | [3] 31.9% | [4] 10.5% | [5] 47.5% | [6] 47.5%

FC(F)(F)c1cccc(NC(=S)Nc2ccccc2S)c1
inactive: [1] 24% | [2] 20.2% | [3] 27.4% | [4] 25.6% | [5] 9.95% | [6] 17%

Cc1ccc(NC(=O)NCCCCCCNC(=O)Nc2ccc(C)cc2)cc1
inactive: [1] -7.05% | [2] -13% | [3] -7.95% | [4] -9.05% | [5] -14.4% | [6] -17.9%

CC(C)=CCNc1ccccc1
inactive: [1] -11.3% | [2] -24.1% | [3] 1.7% | [4] 17.4% | [5] 1.05% | [6] -7.3%

CCC1C(=O)Nc2ccccc21 (stereo not given)
inactive: [1] 16.4% | [2] 16.9% | [3] 1.3% | [4] 7.85% | [5] 13.8% | [6] 8.5%

Oc1cc(O)c2c(c1)O[C@@H](c1ccc(O)c(O)c1)[C@H](O)C2
inactive: [1] 5.75% | [2] -37.4% | [3] 0.2% | [4] 6.15% | [5] -12.7% | [6] 7.55%

CNc1c2c(nc3ccccc13)CCCC2
inactive: [1] 1.95% | [2] -10.3% | [3] -10.1% | [4] -44.4% | [5] 15.1% | [6] -19.2%

NCC(O)C(F)(F)F (stereo not given)
inactive: [1] -5.2% | [2] -7.9% | [3] -27.3% | [4] -15.1% | [5] 1.75% | [6] -14.5%
